The values below come from PubChem BioAssay AID1508600 (Functional Genomics Laboratory (NCATS/FGL), 2020).

Hit rate of the full screen: of about 53,000 sequences, about 3,700 (7%) were called active. This excerpt belongs to a sample that is enriched for actives. Unmarked numbers belong to inactive results.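 The calls were made as follows: active = gene knockdowns whose robust z-score for IL-1 alpha signal is at least 2 or at most -2, so actives lie on both sides; inactive = the rest.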

The assay is described as follows: Components of the Cytosolic LPS Sensing Pathway: Gene Identification via Genome-wide siRNA Screen.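 Also: robust z of the log signal after scaling to non-targeting control siRNA wells of the plate.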 Particulars: RAW264.7 macrophages, IL-1a HTRF, actives lie on both sides, screened at 100 nM (by protocol), cells primed 5 h with Pam3CSK4 first. The procedure, abridged:
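Three distinct siRNAs per gene were tested singly at 100 nM in RAW264.7 macrophages. Following Pam3CSK4 priming and 24 hour LipidA transfection, IL-1a secretion was read by HTRF.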
Take GGCUCUGUAUCGGAAGGCUTT against Zc3h7a: the z-score is 0.817. To GGAAACUCCCUGAACCGGATT against Zcrb1 belongs 2.26 (active); to “GGUGCCAUUGAUUCUGUAGTT against Smim10l2a”, -0.807. As for GGAAAUUAGUGCUGGGCGUTT against Erbb3, the z-score was 0.424. For the sequence CCAUCCUAAGCAGAGUCACTT against Frg2f1, the z-score is -0.446. In the case of GGUCAAAGAUGGAGUAAAUTT against Tmem87a, the z-score was -2.31 (active).

For “GGAAUGAAGCCUGAACAGATT against Strc”, the z-score was 0.151. In the case of GGCUCAGUCCCAUCAGCAUTT against Gdf7 it was 0.524. To GGAACAGUGCUUGUAUCAGTT against Clasrp belongs 0.675; to CCAAUCUUAGUCAUCCAUUTT against Foxo6, -2.27 (active). To CCUGUCACAGAUGUAUGUGTT against Rnf149 belongs 0.331. For GUUCGGUACAACUUUUCUGTT against Alx4, the z-score is 0.326. To GGAAACCGUUUUUUUUUUCTT against Appbp2 belongs 2.16 (active). On to GCUAAAGUGACCUUAAAACTT against Phactr4, for which the z-score is -0.382.

For the sequence GGGUAGGAAACAAACACAGTT against Cox11, the z-score was -0.234. For GGACAUGCUCUAUAAGAAGTT against Pabpc5, the z-score was -0.642. In the case of GGAAACAAGGAAGCAAUUATT against Psmd1 it was -3.01 (active). In the case of GGAAGAAGAAAGAUUCAAATT against Bcan, the z-score is -0.862. In the case of GUCCUCCAUGAAGAAGCUCTT against Prm3 it was -0.953; in that of AUGCUUUUUGGAGCCAUAUTT against Olfr307, 3.07 (active); in that of CGUGAAGAUUGACGUGUUUTT against Pcyox1, 1.06. In the case of GCACAAUUUUAUAACUCGGTT against Lrrc49 it was 0.457; in that of GGGAAGUUCAGUUCAAUACTT against Hps4, 1.11. In the case of GGAUCUUAGCAUGUCAACATT against Zfp330 it was -1.29. As to GCCUAAGAUCUGGACCUAATT against Timm44, the z-score is -0.35.

Turning to GGGAACCAUCAAUAGGCACTT against Apol7a, the z-score is 0.923. In the case of GGGCUGUGAGCUCUGUUCATT against Rspo1 it was 0.188; in that of CCUGAGUCUCGGUUCACAATT against Kif12, -2.13 (active); in that of GGAUCAAGAAUUAAUGUCUTT against Nes, -0.349. To GGCCAUUACCCAUGAGACUTT against Cd63 belongs 0.997; to GCAAUCGACCGCAUCCUAATT against Gm4827, -1.32. To GCCUGUUUGGUAUUCUUCCTT against Olfr832 belongs -1.19. With GCGAGUCUCACAUCAGUGATT against Tshz3, the z-score is 2.68 (active). In the case of GGCUUGACUGCUAUUUUAGTT against Csn1s1 it was 0.711. In the case of GGAGUUGAUUGAAAUCAUCTT against Atp5c1 it was 0.466; in that of GGUCUUCCAAGGUCAGAAGTT against Cyp2d10, 1.5.

Turning to GGAUGAACUAUACCAUGGCTT against Tmem132c, the z-score is 1.07.

As for GCUGGAUGGCCGUUUCAAATT against Fancd2os, the z-score is -0.00925. In the case of GGCGAUUAUGGAAAAAUGUTT against Osbpl11 it was -0.431; in that of GGACUGGUUCUUCAGUACCTT against Cradd, 2.21 (active).

Regarding GAAGGACACCCUUAUAUUUTT against Olfr1216, the z-score is 0.892.

On to GGAUGUAACUAGUAACUUUTT against Kcnn3, for which the z-score is 0.108. In the case of CGAUUGGUUGUUGUAGACATT against Abhd11 it was -2.56 (active); in that of GGUGAUGAAGAGGUUCCCUTT against Fzd4, -0.868. With GGAGAACAAGGCAAAAGAATT against Mindy4, the z-score is -0.945. As to GGGUAUUCCUUCCAACACCTT against Lrrc4, the z-score is -2.14 (active). For CGACCCUACAGAGGACAUUTT against Pik3r6, the z-score was 0.135. To GCUUUAGGAAAUUUUGUGUTT against Ska3 belongs -1.05; to GCGAUUACUACUUGAAACUTT against Fa2h, -0.384. Take GCAGUCGAUGUCAAGGUUATT against Plekhf2: the z-score was 0.473. With CGGACUCAGUCAUCAUUGCTT against Atf7, the z-score is -1.46. To GGAUUAAAGGCCAUAAGGATT against Zfp747 belongs -0.813; to GGAACCUUCAGAGCGACUUTT against Trib3, 0.224; to GGACAAAAGGCUGAGCAUCTT against Flt1, -0.235.

As for CGGGUGAGUGGAAAAACCATT against Atg9b, the z-score is -0.282.

For GGAGAUCCUUAAGCUGUUGTT against Aen, the z-score is -2.37 (active). To CGGGUAAUAUUCUUUUCAATT against Rex2 belongs 1.76; to CCAUGUCAGUUACAAUGCGTT against Gja6, 1.54. GGUGUUUGUGACUCUGGGUTT against Mc4r: the z-score is 2.77 (active). On to GGACUAUUCUGAGAAUCCCTT against Olfr821, for which the z-score is -1.69. In the case of GGCAAAGCUGUCUUAGAGGTT against Mettl23 it was -1.35; in that of GGAACUCUGUGGGUGAGAATT against Dock8, -1.46. Consider GGCAGAAUUUGAGCACUUUTT against B4galnt2, for which the z-score is -2 (active).

Take CCUGAAAUCCUGUAGCUACTT against Pgap3: the z-score is 1.35. On to CUUGGUGGAUGAAAGAUUCTT against Tdpoz2, for which the z-score is -0.776. In the case of CCUUCGUAGUCUUGAUGUGTT against Olfr1179 it was -0.104; in that of GGAUGAGGAGGAUACAAAGTT against Eif3c, 0.228. To GCUGGAUUCUGGUAAAUGGTT against Eif5a belongs -0.836; to GGUUUUGAGAAGAUAACUCTT against Zfp236, 0.67.

In the case of GGAUCUAAAGGUGAGUCAATT against Dcaf12l1, the z-score is -0.388. To GGAUCUGGAUACUUUUCCATT against Arhgap22 belongs -2.09 (active); to GGUUAUCCAGAGAGAAGGATT against Asxl2, 0.399; to GGAGAAGCUGCUGGCAGAATT against Trub1, -1.15. To GCCCAAGCUUUUAUCAAGATT against Frmd4b belongs 1.48; to GCACCCUAGAGGUAAAAGATT against Taf12, -2.95 (active); to GGUAAAUAGCUGUCUUGGCTT against Cerk, -0.622. In the case of AGUUCCAGGCGCAGAAACCTT against D8Ertd738e it was 1.46; in that of GGAGAUCUCACCGACAUUGTT against Cpt1c, -1.22; in that of GCUCAUUCUUACCAAUCUCTT against Vsig2, -2.25 (active).

GGGAGUCUGGUGGAUUGAUTT against Rln1: the z-score is 0.0253. For GGUUGUUGGUCUUCUGUGATT against Nme3, the z-score was -1.27. To GGUAUUAUCUGCAUGGGCATT against Mkrn3 belongs 0.273; to GGCAUCUCUUCCAAGUUGGTT against Mzt1, 1.69; to GGAAGAAUCGGAUCAAGAUTT against Dpep2, 0.153. In the case of GCAGAGUGACUUUGAAGCGTT against Klf10 it was 0.844. In the case of CGUGUGUUCCGGAAACAGATT against Tnfrsf11b it was -0.188; in that of GGUGGUGGAAUGCUAAAAATT against Gys1, 2.29 (active). In the case of GGUGAGGUUCAAACAUUCUTT against Sdf2, the z-score is 0.0627. To CCUAUGGUGCUCUUAUAAATT against Dpp6 belongs -0.178. GCUGAAUAGCCUCUAUCUATT against Rasgrp4: the z-score was 0.261.

In the case of GGUACUCACAUCUCCAAAGTT against Zfp948, the z-score is -0.881. As for GGACUCUGAUCUGGAGUAGTT against Slc51a, the z-score was -0.397. To GCUCACUCUUUCCAACUAUTT against Ubox5 belongs 0.465; to GGUGAAUUUGAUUGAUGAGTT against Ccnl2, -2.3 (active). In the case of GGCUUGGAAUGACACUACUTT against Maged1 it was -1.12. With GCAGCAUAGAGACUAAAUCTT against Usp17la, the z-score was 0.604. As for GCCUAAUCAUUCCCAGCAUTT against Oog2, the z-score is 0.211.

GGGAUACUUUCUUCGAGGATT against Soga3: the z-score was -2.36 (active). In the case of GGAAACUGUUGAAUCUUGUTT against Smad5 it was 1.42; in that of GCACCUCUCUACAUUACUGTT against Igflr1, -0.0949; in that of CCCGUUCAAGCAAUUACAUTT against G2e3, -1.05. In the case of GGAGAACAUAAUGAAAUCUTT against Fam50a it was -0.0744; in that of GCCUGUGAUCUUUUGUAUCTT against Olfr835, -0.726. To GGGUGGAAAAUUUCAGUUUTT against Ube2f belongs -0.957. Take CCUUAAUCCAAACAAGUCUTT against Ncl: the z-score is 1.08. Regarding GGAUGUGGAAUCAUGCUAUTT against Tnpo3, the z-score was 2.41 (active).

On to GGCUGGUCAAAAUUUGGAATT against Cdca2, for which the z-score is -0.9. To GUUACACAGGAGUGUGUAATT against Rnase2a belongs 0.573.
